# PMC5540273 (PLoS ONE, 2017)
# Read-outs that look alike come from different tables or passages of the source.
# Legend:
# FGFR4 = conditions: concentration: 1 μM, replicates: in singlicate; n = 1
# FGR = conditions: concentration: 1 μM, replicates: in singlicate; n = 1
# FLT1 = conditions: concentration: 1 μM, replicates: in singlicate; n = 1
# FLT3-autoinhibited = conditions: concentration: 1 μM, replicates: in singlicate; n = 1
# FLT3 = conditions: concentration: 1 μM, replicates: in singlicate; n = 1
# FLT4 = conditions: concentration: 1 μM, replicates: in singlicate; n = 1
# FRK = conditions: concentration: 1 μM, replicates: in singlicate; n = 1
# FYN = conditions: concentration: 1 μM, replicates: in singlicate; n = 1
# GAK = conditions: concentration: 1 μM, replicates: in singlicate; n = 1
# GCN2(Kin.Dom.2,S808G) = test system: T1, GCN2(Kin.Dom.2,S808G); conditions: concentration: 1 μM, replicates: in singlicate; n = 1
# T1 construct: gene EIF2AK4
# GRK1 = conditions: concentration: 1 μM, replicates: in singlicate; n = 1
# GRK2 = test system: T2, GRK2; conditions: concentration: 1 μM, replicates: in singlicate; n = 1
# T2 construct: gene ADRBK1
# GRK3 = test system: T3, GRK3; conditions: concentration: 1 μM, replicates: in singlicate; n = 1
# T3 construct: gene ADRBK2
# GRK4 = conditions: concentration: 1 μM, replicates: in singlicate; n = 1
# GRK7 = conditions: concentration: 1 μM, replicates: in singlicate; n = 1
# GSK3A = conditions: concentration: 1 μM, replicates: in singlicate; n = 1
# GSK3B = conditions: n = 1
# HASPIN = test system: T4, HASPIN; conditions: concentration: 1 μM, replicates: in singlicate; n = 1
# T4 construct: gene GSG2
# HCK = conditions: concentration: 1 μM, replicates: in singlicate; n = 1
# HIPK1 = conditions: concentration: 1 μM, replicates: in singlicate; n = 1
# [1] = concentration: 1 μM, replicates: in singlicate
# 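Further: KINOMEscan kinase panel screen.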
smiles,measurement,setting,value
Nc1nc(-c2ccc3c(N)n[nH]c3c2)cc(N2CCC[C@@H](C(=O)Nc3ccccc3)C2)n1.O=C(O)C(F)(F)F.O=C(O)C(F)(F)F [GSK2288359],%Inh,FGFR4,8%
same,%Inh,FGR,15%
same,%Inh,FLT1,6%
same,%Inh,FLT3-autoinhibited,29%
same,%Inh,FLT3,0%
same,%Inh,FLT4,0%
same,%Inh,FRK,0%
same,%Inh,FYN,38%
same,%Inh,GAK,0%
same,%Inh,"GCN2(Kin.Dom.2,S808G)",0%
same,%Inh,GRK1,0%
same,%Inh,GRK2,0%
same,%Inh,GRK3,0%
same,%Inh,GRK4,27%
same,%Inh,GRK7,0%
same,%Inh,GSK3A,20%
same,%Inh,GSK3B; [1],14%
same,%Inh,HASPIN,0%
same,%Inh,HCK,0%
same,%Inh,HIPK1,0%
CN1c2ccc(-c3ccc(C(=O)NCCO)cc3)cc2-c2[nH]ncc2S1(=O)=O,%Inh,FGFR4,8%
same,%Inh,FGR,34%
same,%Inh,FLT1,11%
same,%Inh,FLT3-autoinhibited,20%
same,%Inh,FLT3,37%
same,%Inh,FLT4,7%
same,%Inh,FRK,1%
same,%Inh,FYN,15%
same,%Inh,GAK,21%
same,%Inh,"GCN2(Kin.Dom.2,S808G)",34%
same,%Inh,GRK1,4%
same,%Inh,GRK2,0%
same,%Inh,GRK3,0%
same,%Inh,GRK4,1%
same,%Inh,GRK7,22%
same,%Inh,GSK3A,8%
same,%Inh,GSK3B; [1],32%
same,%Inh,HASPIN,21%
same,%Inh,HCK,16%
same,%Inh,HIPK1,67%
CNc1nccc(-c2c(-c3ccc(F)cc3)ncn2CCCN2CCOCC2)n1 [SB-222516],%Inh,FGFR4,0%
same,%Inh,FGR,10%
same,%Inh,FLT1,1%
same,%Inh,FLT3-autoinhibited,14%
same,%Inh,FLT3,15%
same,%Inh,FLT4,5%
same,%Inh,FRK,0%
same,%Inh,FYN,0%
same,%Inh,GAK,0%
same,%Inh,"GCN2(Kin.Dom.2,S808G)",0%
same,%Inh,GRK1,22%
same,%Inh,GRK2,0%
same,%Inh,GRK3,23%
same,%Inh,GRK4,0%
same,%Inh,GRK7,0%
same,%Inh,GSK3A,0%
same,%Inh,GSK3B; [1],14%
same,%Inh,HASPIN,8%
same,%Inh,HCK,0%
same,%Inh,HIPK1,0%
COc1ccc(NC(=O)Nc2ccc(C)c(-c3ccc(C(=O)Nc4ccncc4)cc3)c2)cc1 [GSK1398475],%Inh,FGFR4,5%
same,%Inh,FGR,27%
same,%Inh,FLT1,26%
same,%Inh,FLT3-autoinhibited,0%
same,%Inh,FLT3,85%
same,%Inh,FLT4,15%
same,%Inh,FRK,23%
same,%Inh,FYN,41%
same,%Inh,GAK,0%
same,%Inh,"GCN2(Kin.Dom.2,S808G)",0%
same,%Inh,GRK1,0%
same,%Inh,GRK2,0%
same,%Inh,GRK3,11%
same,%Inh,GRK4,0%
same,%Inh,GRK7,0%
same,%Inh,GSK3A,15%
same,%Inh,GSK3B; [1],7%
same,%Inh,HASPIN,0%
same,%Inh,HCK,0%
same,%Inh,HIPK1,0%
CSc1ccc(NC2=C(c3ccccc3Cl)C(=O)NC2=O)cc1 [SB-342411],%Inh,FGFR4,16%
same,%Inh,FGR,14%
same,%Inh,FLT1,6%
same,%Inh,FLT3-autoinhibited,0%
same,%Inh,FLT3,0%
same,%Inh,FLT4,1%
same,%Inh,FRK,9%
same,%Inh,FYN,0%
same,%Inh,GAK,14%
same,%Inh,"GCN2(Kin.Dom.2,S808G)",0%
same,%Inh,GRK1,0%
same,%Inh,GRK2,0%
same,%Inh,GRK3,0%
same,%Inh,GRK4,3%
same,%Inh,GRK7,0%
same,%Inh,GSK3A,81%
same,%Inh,GSK3B; 1 µM,29%
same,%Inh,HASPIN,0%
same,%Inh,HCK,0%
same,%Inh,HIPK1,8%
Nc1nc(-c2cccnc2)c(-c2ccnc3ccccc23)s1 [GW684083],%Inh,FGFR4,0%
same,%Inh,FGR,24%
same,%Inh,FLT1,29%
same,%Inh,FLT3-autoinhibited,0%
same,%Inh,FLT3,16%
same,%Inh,FLT4,0%
same,%Inh,FRK,5%
same,%Inh,FYN,12%
same,%Inh,GAK,77%
same,%Inh,"GCN2(Kin.Dom.2,S808G)",24%
same,%Inh,GRK1,0%
same,%Inh,GRK2,1%
same,%Inh,GRK3,39%
same,%Inh,GRK4,8%
same,%Inh,GRK7,0%
same,%Inh,GSK3A,11%
same,%Inh,GSK3B; [1],7%
same,%Inh,HASPIN,83%
same,%Inh,HCK,0%
same,%Inh,HIPK1,11%
O=c1cc(N2CCOCC2)nc2n(Cc3cccc(Cl)c3)ccn12 [GSK2296823],%Inh,FGFR4,5%
same,%Inh,FGR,15%
same,%Inh,FLT1,19%
same,%Inh,FLT3-autoinhibited,14%
same,%Inh,FLT3,0%
same,%Inh,FLT4,1%
same,%Inh,FRK,7%
same,%Inh,FYN,0%
same,%Inh,GAK,2%
same,%Inh,"GCN2(Kin.Dom.2,S808G)",0%
same,%Inh,GRK1,15%
same,%Inh,GRK2,0%
same,%Inh,GRK3,12%
same,%Inh,GRK4,47%
same,%Inh,GRK7,0%
same,%Inh,GSK3A,28%
same,%Inh,GSK3B; [1],7%
same,%Inh,HASPIN,0%
same,%Inh,HCK,0%
same,%Inh,HIPK1,12%
COc1ccc(NC(=O)c2ccc(-c3cc(-c4nnc(C)o4)ccc3C)cc2)cc1 [GW595885],%Inh,FGFR4,0%
same,%Inh,FGR,10%
same,%Inh,FLT1,19%
same,%Inh,FLT3-autoinhibited,0%
same,%Inh,FLT3,0%
same,%Inh,FLT4,0%
same,%Inh,FRK,10%
same,%Inh,FYN,6%
same,%Inh,GAK,0%
same,%Inh,"GCN2(Kin.Dom.2,S808G)",14%
same,%Inh,GRK1,0%
same,%Inh,GRK2,0%
same,%Inh,GRK3,99.2%
same,%Inh,GRK4,22%
same,%Inh,GRK7,0%
same,%Inh,GSK3A,32%
same,%Inh,GSK3B; [1],0%
same,%Inh,HASPIN,21%
same,%Inh,HCK,0%
same,%Inh,HIPK1,0%
Cl.O=S(=O)(c1cccc(F)c1)c1ccc(Nc2ncnc3cc(Br)sc23)cc1Cl [GSK306886],%Inh,FGFR4,30%
same,%Inh,FGR,24%
same,%Inh,FLT1,20%
same,%Inh,FLT3-autoinhibited,0%
same,%Inh,FLT3,0%
same,%Inh,FLT4,98.1%
same,%Inh,FRK,0%
same,%Inh,FYN,41%
same,%Inh,GAK,3%
same,%Inh,"GCN2(Kin.Dom.2,S808G)",0%
same,%Inh,GRK1,4%
same,%Inh,GRK2,0%
same,%Inh,GRK3,0%
same,%Inh,GRK4,0%
same,%Inh,GRK7,0%
same,%Inh,GSK3A,21%
same,%Inh,GSK3B; [1],31%
same,%Inh,HASPIN,0%
same,%Inh,HCK,0%
same,%Inh,HIPK1,0%
O=C(Nc1ccccc1)Nc1ccc(Oc2ccc3nccn3n2)cc1,%Inh,FGFR4,63%
same,%Inh,FGR,19%
same,%Inh,FLT1,51%
same,%Inh,FLT3-autoinhibited,0%
same,%Inh,FLT3,25%
same,%Inh,FLT4,6%
same,%Inh,FRK,0%
same,%Inh,FYN,0%
same,%Inh,GAK,0%
same,%Inh,"GCN2(Kin.Dom.2,S808G)",16%
same,%Inh,GRK1,11%
same,%Inh,GRK2,0%
same,%Inh,GRK3,0%
same,%Inh,GRK4,17%
same,%Inh,GRK7,0%
same,%Inh,GSK3A,14%
same,%Inh,GSK3B; [1],0%
same,%Inh,HASPIN,0%
same,%Inh,HCK,7%
same,%Inh,HIPK1,26%
